Measured values: PubChem BioAssay (NCI)
“And” between values parts separate entries of the source, which are not always exact repeats. Equal values may be shown once. The panel holds about 83,000 compounds, 20% with a hit somewhere; the sample as a whole holds those more often.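 Step 1: grow cells in 96-well plates. Step 2: add test compound at a single concentration. Step 3: incubate 48 h. Step 4: record percent growth.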 The source made the active and inactive calls. How the source made its calls: active means growth percent below 10; inactive means the rest.

What was measured:
Assay in all cases: NCI-60 one-dose screen, 48 h (100 = growth as untreated, 0 = no growth, -100 = all killed)
Conditions in all cases: 10 µM unless noted
[1] = system: NCI-H23 lung
[2] = system: NCI-H226 lung
[3] = system: NCI-H322M lung
[4] = system: HOP-62 NSCLC
[5] = system: NCI-H460 lung
[6] = system: HOP-92 NSCLC
[7] = system: NCI-H522 lung
[8] = system: 786-0 renal
[9] = system: COLO 205 colon
[10] = system: A549/ATCC NSCLC

Measured: growth

CCCCCCCCCCCCCCCC[N+](C)(C)Cc1ccccc1
active: [1] 9.06% and -49.4% | [6] -39.2% and -55.5% | [7] 4.46% and -58.2% | [9] -30.4% and -100%
21.5% (inactive) and -6.4% (active): [2]
17.9% (inactive) and -86.3% (active): [4]
15.7% (inactive) and -100% (active): [5]
inactive: [3] 63.3% and 33.8%
11% (inactive) and -94.1% (active): [8]

C[C@]12CCC3[C@@H](C[C@@H]4SC(Nc5ccccc5)=N[C@@]45CC(=O)CC[C@]35C)[C@@H]1CCC2=O (some centres not stated)
active: [5] -13% | [6] -18.2% | [7] -66% | [8] -45% | [9] -46.3%
inactive: [1] 42.5% | [2] 49.4% | [3] 58.2% | [4] 12.6% | [10] 33.5%

Cc1cc(N)ccc1N
inactive: [1] 105% | [2] 92% | [3] 95% | [4] 93.9% | [5] 106% | [6] 95.1% | [7] 106% | [10] 98.2% | [9] 120%

C[C@]12CCC(=O)C[C@@H]1CC[C@@H]1[C@@H]2CC[C@]2(C)[C@@H](OC(=O)N(CCCl)N=O)CC[C@@H]12
inactive: [1] 29.5% | [2] 45.8% | [3] 49.3% | [4] 23.9% | [7] 22.3% | [10] 28.2% | [8] 14.2% | [9] 31.8%
active: [5] -64% | [6] -8.11%

Oc1ccccc1C=NCCN=Cc1ccccc1O
inactive: [1] 99.8% | [2] 99.5% | [3] 97.5% | [4] 96.9% | [5] 107% | [6] 99.6% | [7] 92.3% | [10] 98.7% | [8] 106% | [9] 118%

CC12CCC3C4CCC(=O)C=C4CCC3C1CC1CC(=O)OC12 (configuration not stated)
inactive: [1] 96.2% | [2] 93.7% | [3] 89.9% | [4] 88% | [5] 104% | [6] 92.7% | [7] 79% | [10] 84.5% | [8] 107% | [9] 105%

C#COc1cccc(Nc2ncnc3cc(NC(=O)CF)ccc23)c1
active: [7] -25.3% [6.25 µM]
inactive: [1] 81.4% [6.25 µM] | [2] 83.4% [6.25 µM] | [3] 70.5% [6.25 µM] | [4] 30.3% [6.25 µM] | [5] 21.4% [6.25 µM] | [6] 47.7% [6.25 µM] | [10] 40% [6.25 µM] | [8] 30.7% [6.25 µM] | [9] 13.2% [6.25 µM]

CCCCCCCCCCCCCCCC[n+]1ccccc1
active: [1] -38.3% and -24.8% | [2] -77.3% and -0.958% | [4] -84.4% and -49.3% | [5] -88.3% and -83.1% | [6] -48.4% and -41.7% | [7] -57.3% and -67.7% | [10] -61.4% | [8] -73% and -92.8% | [9] -77.6% and -71.5%
inactive: [3] 11.4% and 40.2%

CCCCCCCCCCCCCCCCCCn1cc[n+](C)c1
active: [1] -48.9% and -44.3% | [2] -54% and -61.7% | [3] 5.3% and 6.16% | [4] -58.6% and -74.1% | [5] -62.9% and -51.3% | [6] -51.3% and -66.2% | [7] -74.9% and -74.3% | [10] -15.2% and -47.2% | [8] -74.9% and -81.7% | [9] 1.82% and -47.3%

N#CCC(=O)c1ccccc1
inactive: [1] 97.7% | [2] 97.9% | [3] 96.6% | [4] 101% | [5] 96.9% | [6] 86.8% | [7] 102% | [8] 107% | [9] 101%

O=P1(N(CCCl)CCCl)NCCCO1 (configuration not stated)
inactive: [1] 112% | [2] 101% | [3] 104% | [4] 105% | [5] 104% | [6] 131% | [7] 109% | [8] 104% | [9] 116%

CN1CCN(c2ccc(Cl)cc2)CC1
inactive: [1] 73.6% | [2] 93.8% | [3] 94.2% | [4] 93.1% | [5] 44.6% | [6] 93.7% | [7] 44.3% | [10] 69.1% | [8] 104% | [9] 89.8%

CCCCOCCOP(=O)(OCCOCCCC)OCCOCCCC
inactive: [1] 101% | [2] 90.6% | [3] 120% | [4] 91.6% | [5] 99.3% | [6] 111% | [7] 100% | [8] 110% | [9] 105%

CCOC(=O)c1ccccc1C(=O)OCC
inactive: [1] 109% | [2] 94.6% | [3] 97.8% | [4] 92.6% | [5] 112% | [6] 89.4% | [7] 61.1% | [10] 99.2% | [8] 96.4% | [9] 120%

OCCNC1CCCCC1
inactive: [1] 108% | [2] 104% | [3] 113% | [4] 99.2% | [5] 105% | [6] 108% | [10] 106% | [9] 112%

COCC1OC2OC3C(COC)OC(OC4C(COC)OC(OC5C(COC)OC(OC6C(COC)OC(OC7C(COC)OC(OC8C(COC)OC(OC1C(O)C2O)C(O)C8O)C(O)C7O)C(O)C6O)C(O)C5O)C(O)C4O)C(O)C3O (configuration not stated) (tested in a mixture with another compound)
inactive: [1] 102% | [2] 102% | [3] 134% | [5] 109% | [7] 109% | [10] 109% | [8] 139% | [9] 127%

OCCN=Cc1c[nH]c2ccccc12
inactive: [1] 91.6% | [2] 83.5% | [3] 102% | [4] 85.1% | [5] 103% | [7] 95.2% | [10] 95.2% | [8] 95.7% | [9] 112%

CC(Oc1ccc(-c2ccccc2)cc1)C(=O)O (configuration not stated)
inactive: [1] 106% | [2] 95.5% | [3] 102% | [5] 103% | [7] 99.8% | [10] 96.5% | [8] 101% | [9] 102%

Cc1nnc([S-])o1.[Au+].c1ccc([PH+](c2ccccc2)c2ccccc2)cc1
active: [6] -9.28% | [7] -81.1%
inactive: [1] 61.5% | [2] 114% | [4] 121% | [5] 86% | [10] 76.4% | [8] 38.8% | [9] 55.4%

N#CCCc1ccccc1
inactive: [1] 104% | [2] 95.4% | [3] 105% | [5] 112% | [7] 95.3% | [8] 106% | [9] 109%

C[N+]12CCC34C5=CC(=O)C(=O)C=C5[N+]5(C)C(=O)CC6OCC=C(C1)C(CC32)C6C45 (configuration not stated)
inactive: [1] 117% | [2] 98.6% | [3] 98.5% | [4] 102% | [5] 105% | [10] 106% | [8] 112% | [9] 101%

C=CC1CN2CCC1CC2C(O)c1ccnc2ccccc12 (configuration not stated)
inactive: [1] 24.4% | [2] 112% | [3] 145% | [4] 121% | [5] 118% | [7] 24.2% | [8] 108% | [9] 104%

C/C=C(/C)C(=O)O[C@H]1CC[C@@]2(C)[C@@H]3CC[C@H]4[C@]5(O)C[C@H](O)[C@@]6(O)[C@@H](CN7C[C@@H](C)CC[C@H]7[C@@]6(C)O)[C@]5(O)C[C@@]42O[C@@]13O
inactive: [1] 106% | [2] 102% | [3] 97.9% | [5] 110% | [10] 94% | [8] 89.9% | [9] 118%
active: [4] -56.5%

COC12CC3(C)C(C4=CC(=O)OC4)CCC3(O)C3CCC4=CC(=O)CCC4(CO1)C32 (configuration not stated)
inactive: [1] 99% | [2] 101% | [3] 83% | [5] 113% | [6] 76.8% | [7] 14.7% | [10] 98.8% | [8] 94.5% | [9] 116%

C=CCOC(=O)C(Br)CC (configuration not stated)
inactive: [1] 99% | [2] 101% | [3] 108% | [4] 108% | [5] 104% | [7] 99.2% | [10] 107% | [8] 106% | [9] 103%

CC1(C)CN=C(NN=C(/C=C/c2ccc(C(F)(F)F)cc2)/C=C/c2ccc(C(F)(F)F)cc2)NC1
inactive: [3] 31.4%
active: [1] -43% | [2] -15.1% | [4] -85.5% | [5] -54% | [7] -76.6% | [8] -90.2% | [9] -91.6%

CN(C)C(=S)SSC(=S)N(C)C
-20.9% (active) and 92.9% (inactive): [5]
inactive: [1] 98.9% and 138% | [2] 99.3% and 110% | [4] 111% and 112% | [6] 102% | [7] 25.3% and 24.4% | [10] 80% and 71.6% | [8] 107% and 101% | [9] 63.1% and 70.6%

O=C(O)C(O)c1ccc(Cl)cc1 (configuration not stated)
inactive: [1] 99.1% and 107% | [2] 97% and 103% | [4] 107% | [5] 106% and 114% | [6] 112% | [7] 100% and 88.1% | [10] 107% and 95.6% | [8] 97.6% and 96.7% | [9] 106% and 116%
